# RORg inh – blocks mouse ROR gamma transcriptional activity | Drosophila S2 Gal4-RORgamma UAS-luciferase reporter, 20 h | Potency, µM (highest dose often 53.6 µM), for inactives: at the top dose activity change, negative = inhibition, hits mostly inhibitors | 310,000 tested, 5.4% active | P51450 | AID 2551; note: nearly all actives have a fitted effect of over 60% in size
#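 In this cell-based reporter format, copper sulfate (700 uM final) drives Gal4–ROR gamma fusion expression from a metallothionein promoter in Drosophila Schneider cells; compounds preincubated 1 hr, reporter read after 20 hr at ambient temperature.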
# TDP1 cell CPT – growth inhibition of DT40 Tdp1-/-;hTDP1 cells with camptothecin (screen for TDP1 inhibitors). chicken DT40 Tdp1-/-;hTDP1 cells + 20 nM CPT, ATP luminescence, 48 h. Potency, µM (top dose mostly 46.2 µM), inactives show top-dose activity change, negative = growth inhibition, most hits filed as inhibitors. 420,000 tested, 12% active; note: nearly all actives have a fitted effect of over 55% in size
#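 Chicken DT40 Tdp1-/- cells complemented with human TDP1, 400 cells/well, exposed to compounds plus 20 nM camptothecin for at least 48 h at 37 C; viability read as ATP content by CellTiter-Glo luminescence.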
# 12-LOX inh – inhibitors of human 12S-lipoxygenase ALOX12 | Potency, µM (doses to about 108 µM), without a hit: top-dose activity change, negative = inhibition, actives largely listed as inhibitors | 580,000 tested, 1.1% active | AID 1671190 | purified 12hLO, xylenol orange hydroperoxide absorbance | P18054
# Target sequence (P18054 whole entry, looked up): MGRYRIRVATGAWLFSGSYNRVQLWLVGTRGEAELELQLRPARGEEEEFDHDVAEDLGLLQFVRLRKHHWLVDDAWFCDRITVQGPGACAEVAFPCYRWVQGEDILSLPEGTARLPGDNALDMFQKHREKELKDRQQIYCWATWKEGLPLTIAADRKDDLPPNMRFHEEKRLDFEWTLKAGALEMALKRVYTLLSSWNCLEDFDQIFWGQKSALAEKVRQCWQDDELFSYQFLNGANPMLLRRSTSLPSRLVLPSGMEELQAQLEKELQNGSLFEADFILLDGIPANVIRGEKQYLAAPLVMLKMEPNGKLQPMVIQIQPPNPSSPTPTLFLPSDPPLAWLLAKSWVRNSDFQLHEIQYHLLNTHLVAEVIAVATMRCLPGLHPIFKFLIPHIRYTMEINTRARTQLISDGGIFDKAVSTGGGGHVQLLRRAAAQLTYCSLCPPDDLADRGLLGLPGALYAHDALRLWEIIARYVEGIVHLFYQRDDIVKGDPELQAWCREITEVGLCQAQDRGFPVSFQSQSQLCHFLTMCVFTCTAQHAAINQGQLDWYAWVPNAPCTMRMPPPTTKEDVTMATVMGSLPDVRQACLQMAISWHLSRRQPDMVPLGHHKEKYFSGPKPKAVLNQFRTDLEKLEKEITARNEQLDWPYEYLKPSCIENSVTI
#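 Hydroperoxide product was detected by ferrous iron/xylenol orange as the 573 to 405 nm absorbance ratio. Arachidonic acid at 40 uM (final) was turned over for 30 min at room temperature by 150 nM human 12hLO, pH 7.0 Hepes buffer, after 15 min compound preincubation.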
# VP16 counter – inhibits Gal4-VP16 luciferase reporter, ROR gamma counter-screen; Drosophila S2 Gal4-VP16 UAS-luciferase, luminescence, 20 h; Potency, µM (doses to about 53.6 µM), without a hit: at the top dose activity, negative = inhibition, most hits filed as inhibitors; 310,000 tested, 3.5% active; AID 2546;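 note: Gal4-VP16 expression switched on by copper sulfate through the metallothionein promoter; nearly all actives have a fitted effect of over 50% in size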
# DT40 TDP1 no CPT – qHTS for Inhibitors of human tyrosyl-DNA phosphodiesterase 1 (TDP1): qHTS in cells in absence of CPT. DT40 Tdp1-/- hTDP1 cells, no CPT, ATP luminescence, 48 h. Potency, µM (series often up to 46.2 µM), for inactives: at the highest dose activity change, negative = growth inhibition, most hits filed as inhibitors. 420,000 tested, 15% active; note: nearly all actives have a fitted effect of over 55% in size
#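 A cellular qHTS used chicken DT40 cells lacking endogenous Tdp1 but carrying stably transfected human TDP1. Compounds were applied without camptothecin, and cell growth kinetics were judged by ATP-dependent luminescence after ≥48 hr.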
# ELG1 repair inh – ELG1-dependent DNA repair inhibition | HEK293T ELG1-luciferase reporter, luminescence, 16 h; DNA damage induced by 5-fluorouridine | 330,000 tested, 2.3% active | Potency, µM (series often up to 46.1 µM), for the others: top-dose activity change, negative = inhibition, most hits filed as inhibitors; note: nearly all actives have a fitted effect of over 55% in size
#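 In this reporter screen, reduction of luminescence relative to DMSO vehicle indicated activity. Compounds and 5-fluorouridine were added together to 2,000 cells per well, incubated for 16 hr at 37 °C, then developed with ONE-Glo.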
# The depositor's hits bear a star; ? = inconclusive; . = no result given; [ ] = dose if it differs, or a comment. Rows were chosen to be rich in hits. Some 15% of all compounds tested hit in one or more screens of this group. Calls come from the whole dose curve; as a rule, active = well fitted curve in the direction sought with a large enough effect; inconclusive = small, poorly fitted or top-dose-only effect, or another doubt; inactive = no such curve, though single readings can be large; an effect the other way counts as inactive or inconclusive. % is set by controls: 0 for no effect and ±100 for the full control effect; potency is the fitted concentration of half-maximal effect.
SMILES,RORg inh,TDP1 cell CPT,12-LOX inh,VP16 counter,DT40 TDP1 no CPT,ELG1 repair inh
CCOc1ccc(-c2cc(C(=O)NCCOC)[nH]n2)c(C)c1,.,-18%,?,.,-15%,.
NCCC(=O)N1CCCC1,.,.,-11%,.,.,.
CC(C)C[C@@]12C(=O)N(c3cccc(F)c3)C(=O)N1[C@H](c1ccc(Br)cc1)[C@@H]1C(=O)N(C(C)(C)C)C(=O)[C@@H]12,.,?,-14%,.,21µM*,17%
O=C(Nc1sc2c(c1C(=O)Nc1cccc(Cl)c1)CCCC2)c1cccs1,.,?,45µM*,.,?,.
CCCCCN=Cc1c(C)[nH]n(-c2nc3ccccc3s2)c1=O,10µM*,2.1µM*,-15%,?,4.6µM*,?
Cc1cc(C)nc(N(C#N)CN2C(=O)c3ccccc3S2(=O)=O)n1,13µM*,?,1%,?,15µM*,0%
O=C(C1CCCCC1)N(Cc1cccs1)C1CC1,.,.,2%,.,.,.
COC(=O)Cc1ccc(NC(=S)NCc2cccc(OC)c2)cc1,13µM*,-1%,?,8%[10 µM],?,1%
CCOc1ccc(NC(=O)CN2CC(c3ccccc3)CC2=O)cc1 (stereo not drawn),?,8%,19%[57.4 µM],10%,9%,24%
O=C(CN1CCCc2nc(C3CC3)ncc2C1=O)NCc1ccco1,.,.,31%,.,.,.
COc1ccc(C(=O)NCC(=O)OCc2ncc(-c3ccccc3)o2)cc1,.,.,-2%,.,.,.
O=C(Nc1nccs1)c1ccc(Br)cc1,8.9µM*,-14%,27%,?,-5%,?
Cn1c(=O)n(C)c2cc(NS(=O)(=O)c3ccc(C(C)(C)C)cc3)c(NCc3ccccc3)cc21,.,21µM*,?,.,23µM*,.
CCOC(=O)CNC(c1ccccc1)c1cc(Br)ccc1NC(=O)c1ccc(Cl)cc1 (stereo not drawn),.,10µM*,-14%,.,6.5µM*,.
Cc1cc(-n2c(SCC(=O)NCCC3=CCCCC3)nc3n[nH]c(C)c3c2=N)ccc1Cl,?,16µM*,-2%,?,8.2µM*,-1%
CCCNC(=O)N(C)C[C@@H]1Oc2cc(C#C[C@H](C)O)ccc2S(=O)(=O)N([C@H](C)CO)C[C@H]1C,.,-14%,?,.,2%,.
Cc1ccc(CNC(=S)NCCN(C)C)cc1,.,.,-10%,.,.,.
Cc1ccc(Cn2c(C3CCCN3c3nc(-c4ccc(F)cc4)cs3)nc3cc(Cl)c(Cl)cc32)cc1 (stereo not drawn),.,3%,?,.,-25%,.
CCN(CC)S(=O)(=O)c1ccc(C)c(N=CN(C)C)c1,.,.,34%,.,.,.
Cc1cnc(C(=O)N2CC(N(C)Cc3cccnc3)C2)cn1,.,.,27%,.,.,.
O=C(NCCO)C1CCN(S(=O)(=O)c2ccc(F)cc2)CC1,-5%,3%,0%,-3%,5%,-2%
COc1ccc(N2CC(C(=O)N3CCC(C(=O)N4CCCC4)C3)NC2=O)cc1 (stereo not drawn),.,.,47%,.,.,.
Cc1cc(C)nc(NC(N)=NC(C)c2ccccc2)n1 (stereo not drawn),2%,?,-23%,-12%,16µM*,?
O=C(Nc1cccnc1)c1ccc(Cl)c(S(=O)(=O)N2CCCCCC2)c1,?,?,-18%,-4%,?,21µM*
Cc1cc(C(=O)N2CCCCC2)c2c(C3CCCN3)noc2n1 (stereo not drawn),.,.,0%[6.33 µM],.,.,.
SMILES,RORg inh,TDP1 cell CPT,12-LOX inh,VP16 counter,DT40 TDP1 no CPT,ELG1 repair inh
O=C(O)c1ccccc1N=Cc1c(O)n(-c2nccs2)c(=O)c2ccccc12,13%,?,-20%,-10%,-29%,?
Cn1c(Cl)c(C=O)c2cc(C=O)ccc21,.,.,27%,.,.,.
O=C1N=C(N2CCCC2)S/C1=C\c1ccccc1,32%,-24%,34%,26%,-20%,16%
COCc1cc(CNC(=O)c2cn(C3CCC(N)CC3)nn2)[nH]n1 (stereo not drawn),.,.,15%,.,.,.
CCOC(=O)Cn1c(=O)c2c(nc(Br)n2Cc2ccc(Cl)cc2)n(C)c1=O,-18%,13µM*,.,-4%,9.2µM*,?
O=C(Cn1c(=O)oc2ccccc21)N1CCC2(CC1)CC(OCC1CC1)CCO2 (stereo not drawn),.,.,29%,.,.,.
CSc1ccc(CNC(=O)C2(c3ccc(NS(C)(=O)=O)cc3)CCCCC2)cc1,.,.,15%,.,.,.
CC(C)Cn1c(-c2ccc(Br)cc2)c[nH]c1=S,0.63µM*,16µM*,35µM*,1.6µM*,15µM*,-3%
CCOc1cc(/C=C/c2nc3ccccc3s2)ccc1OCC(=O)N1CCOCC1,26%,-83%,?,-27%,21µM*,23µM*
C#CCN1CCCCC1C(=O)N1CCN(c2cccc(Cl)c2)CC1 (stereo not drawn),.,.,-11%,.,.,.
O=C(NC(=S)NC1CCN(Cc2ccccc2)CC1)c1ccc(F)cc1,7.1µM*,?,?,11µM*,15µM*,-23%
O=C(O)c1ccco1,.,.,-12%[176 µM],.,.,.
COc1cccc(CNc2ccc(N3CCC(C)CC3)cc2)c1OC,-25%,23µM*,?,-4%,16µM*,?
COc1cc(/C=C(/C#N)c2nc3ccccc3[nH]2)ccc1OCc1ccccc1,.,.,2%,.,.,.
O=C(N/N=C/c1cc(Cl)cc(Cl)c1O)c1ccncc1,3.2µM*,6.5µM*,-15%,?,15µM*,?
O=C(c1ccc(C(F)(F)F)cc1)N1CCn2c(nnc2-c2ccccc2)C1,.,.,5%,.,.,.
CCOC(=O)c1ccc(NC(=O)c2nc[nH]c2C(=O)N[C@@H](C)C(=O)OC(C)(C)C)cc1,?,?,2%,-4%,?,-12%
Cc1c(C(=O)NCc2nnc3n2CCCCC3)oc2ccccc12,.,.,7%,.,.,.
CCCCNC(=O)NNc1nc(Cl)cc(C)c1C#N,-26%,?,-13%,14µM*,-13%,?
COc1ccc(C2N(S(=O)(=O)c3ccccc3)CCN2S(=O)(=O)c2ccc(C)cc2)cc1 (stereo not drawn),-16%,16µM*,25%,9%,14µM*,2%
COc1ccc(C)cc1S(=O)(=O)Nc1ccc2c(c1)N(C(C)=O)CCC2,.,26µM*,-3%,.,16µM*,6%
COc1cccc(NC(=S)NC(C)c2ccc(OC)c(OC)c2)c1 (stereo not drawn),7.9µM*,-7%,-16%,?,-17%,-15%
CC(=O)c1ccc(S(=O)(=O)N(Cc2cc3cc4c(cc3[nH]c2=O)OCCO4)CC2CCCO2)cc1 (stereo not drawn),-28%,-29%,-10%,3%,11µM*,?

# From PubChem
